High-throughput results (PubChem)
In the library only some 3.9% were active in any assay of this set; here they are far more common.
BRCA1 expr up = BRCA1 expression activation | AID 624202 | Potency, µM (doses to about 46.1 µM), inactives show top-dose activation, hits mostly activators | MCF7-BRCA1-FFLuc reporter, luminescence, 48 h; response scale: scaled: vehicle 0%, 10 µM genistein 100% | actives 1.1% (n = 380,000); further: nearly all actives have a fitted effect of over 80% in size
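Cells: MCF7-BRCA1-FFLuc, 2000/well. Exposure: 48 h, 37 °C, 5% CO2. Read: luminescence, 15 min post-substrate. Controls: genistein 10 microM (maximal activation), DMSO (neutral).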
Tb PFK block = blocks T. brucei phosphofructokinase; O15648; T. brucei PFK, ADP-Glo luminescence; Potency, µM (top dose mostly 57.5 µM), for the others: top-dose activity, negative = inhibition, hits mostly inhibitors; actives 0.17% (n = 330,000);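 further: 0% = uninhibited 1x PFK enzyme wells and -100% = no-enzyme wells; nearly all actives have a fitted effect of over 60% in size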
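PFK 1.25 nM, F6P 0.5 mM, ATP 0.1 mM, 0.1 M TEA pH 8.0, 5 mM MgCl2, 0.01% Tween20, 0.1% BSA; 45 min RT. ADP-Glo readout. qHTS titration up to 57 uM; curves fitted, compounds curve-classed.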
PLK1 PBD inh = PLK1 (human) polo-box domain binding inhibition; actives 2.8% (n = 360,000); Potency, µM, for inactives: max response, negative = inhibition, usual class: inhibitors; Plk1 PBD binding of FITC phosphopeptide, fluorescence polarization; P53350; further: series mostly up to about 57 µM; on the % scale 0 is the no-effect control and ±100 the full control effect; nearly all actives have a fitted effect of over 65% in size
VDR inhibitor = vitamin D3 receptor (human) inhibition; P11473; VDR-SRC2-3 peptide fluorescence polarization, 2 h; Potency, µM, for inactives: max response, negative = inhibition, hits mostly inhibitors; actives 0.93% (n = 400,000); further: on the % scale 0 is the no-effect control and ±100 the full control effect
Target sequence (P11473 whole entry, looked up): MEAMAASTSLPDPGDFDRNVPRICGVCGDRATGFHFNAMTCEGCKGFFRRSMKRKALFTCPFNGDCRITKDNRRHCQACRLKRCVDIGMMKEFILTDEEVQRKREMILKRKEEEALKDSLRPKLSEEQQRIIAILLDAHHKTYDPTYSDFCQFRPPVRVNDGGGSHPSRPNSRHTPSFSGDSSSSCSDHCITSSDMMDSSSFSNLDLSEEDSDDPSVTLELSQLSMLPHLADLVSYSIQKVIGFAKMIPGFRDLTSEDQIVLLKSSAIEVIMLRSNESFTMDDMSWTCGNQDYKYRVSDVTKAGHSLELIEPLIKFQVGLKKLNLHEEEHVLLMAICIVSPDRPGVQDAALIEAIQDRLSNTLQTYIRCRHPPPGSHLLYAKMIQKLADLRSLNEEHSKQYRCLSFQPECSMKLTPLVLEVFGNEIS
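FP read-out; VDR + SRC2-3 coactivator peptide; 23 nl compound by pintool; 2 h RT incubation; reagents held at 4 deg C, protected from light.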
Active calls of the source: *; ? = inconclusive; nt = no result given; ! = not confirmed by another sample. The call rests on the fitted dose curve; in most records, active means well fitted curve in the direction sought with a large enough effect; inconclusive means small, poorly fitted or top-dose-only effect, or another doubt; inactive means no such curve, though single readings can be large; an effect the other way counts as inactive or inconclusive. Potency means the concentration at half of the fitted maximal effect.

SMILES	BRCA1 expr up	Tb PFK block	PLK1 PBD inh	VDR inhibitor
O=C1NN(c2ccc(F)cc2)C(=O)/C1=C\c1cnn(-c2ccccc2)c1	nt	-22.5%	nt	nt
Cc1ccc(/C=C2\SC(=S)N(NS(=O)(=O)c3ccc(C)cc3)C2=O)cc1	-1.0%	0.3%	26.7µM*	8.5%
CCC(=O)Nc1ccc(N2CCOCC2)c(S(=O)(=O)Nc2ccc(Cl)cc2)c1	4.5%	-16.6%	7.52µM*	?
Cc1ccc(S(=O)(=O)NNc2c3ccccc3nc3ccc(Cl)cc23)cc1	5.4%	nt	-11.9%	nt
O=C(Nc1cccc(Cl)c1)OCC#CCCl	nt	nt	nt	3.55µM*
O=C(Nc1ccc(N2CCN(C(=O)c3ccccc3F)CC2)cc1)c1cncc(Br)c1	-30.0%	-10.3%	2.2%	11.1%
CCN(CC(=O)NCc1ccc(F)cc1)C(=O)/C=C/c1cccs1	-0.6%	0.0%	26.7µM*	10.7%
O=C(NNC(=O)c1cccc2ccccc12)c1ccc(Cl)cc1Cl	12.6µM*	nt	-0.5%	0.1%
COc1ccc(OC)c(CNC(=O)c2ccc(Sc3ccc(Cl)cc3)c(NC(C)=O)c2)c1	nt	nt	nt	3.1%
O=C(CSc1nc(-c2ccccc2)ns1)NCC1CCCO1 (centres undefined)	81.3%	-5.5%	15µM*	-27.8%
O=c1[nH]c2ccccc2c(O)c1-c1ccccc1	-4.8%	2.1%	1.8%	15.9%
COc1cc(C2Nc3ccccc3NC3=C2C(=O)CC(C)(C)C3)cc(OC)c1OC (centres undefined)	-4.2%	2.8%	9.9%	-26.4%
O=C(CC1CCCC1)NCCS(=O)(=O)N1CCN(c2ccccc2)CC1	-11.4%	nt	-5.3%	nt
CCC(C)(C)C(=O)Nc1nnc(CCc2ccccc2)s1	8.91µM*	-2.5%	-8.5%	-6.5%
COc1ccc(/C=N/NC(=O)Cn2nc(C)c([N+](=O)[O-])c2C)cc1	-0.2%	-8.6%	29.9µM*	?
CC#CCCC(=O)N1C=Cc2ccccc2C1C#N (centres undefined)	-9.6%	5.4%	11.9µM*	-18.0%
Cc1cc(NC(=O)CSc2nnnn2-c2ccccc2)no1	-26.8%	-3.6%	-1.5%	16.8%
CSc1ncccc1C(=O)OCC(=O)c1ccc(Br)s1	34.0%	4.7%	18.9µM*	-27.3%
CCOc1ncccc1C(=O)Nc1ccc(F)cc1	-17.3%	-0.9%	-8.6%	-12.0%
Cc1ccc(/C=N/N=C/c2ccc(C)cc2)cc1	?	0.8%	21.2µM*	-14.5%
O=S(=O)(O)c1cc(O)c2ccc(Nc3ccccc3)cc2c1	-14.6%	nt	10.6µM*	-22.7%
O=C(N/N=C/c1cccc([N+](=O)[O-])c1)c1ccc(Br)cc1	2.5%	-5.6%	-15.8%	-8.0%
COc1ccc(Oc2nc3c(C)cccn3c(=O)c2/C=C(\C#N)c2nc3ccccc3[nH]2)cc1	nt	nt	nt	-9.8%
COC(=O)c1sc2ccccc2c1C(=O)OC	-2.2%	0.6%	-5.9%	-12.9%
O=[N+]([O-])c1ccc(O)c(NC(=S)Nc2ccccc2)c1	38.1%	-1.9%	26.7µM*	?
SMILES	BRCA1 expr up	Tb PFK block	PLK1 PBD inh	VDR inhibitor
CCCCn1cnc2c(cnn2-c2ccc(F)cc2)c1=O	?	0.0%	-1.4%	5.2%
Nc1cccc(Cl)c1N1CCOCC1	-35.5%	2.0%	26.7µM*	5.1%
Cc1ccccc1CNC(=O)Nc1ccc2c(c1)N(C)C(=O)c1ccccc1S2	nt	nt	nt	-2.2%
COc1cccc(CNC(=O)C2CCN(S(=O)(=O)c3ccc(C)cc3)CC2)c1	0.0%	0.8%	2.7%	1.8%
O=C(O)c1cc(NN=C2CCN(Cc3ccccc3)CC2)ccc1Cl	3.16µM*	-3.6%	-7.7%	-11.0%
Cc1ccc(-c2cc(-c3ccc4c(c3)NC(=O)CO4)nc3c2COc2ccccc2-3)cc1	9.6%	nt	nt	2.7%
O=C(CC(NS(=O)(=O)c1ccc(Cl)cc1)c1ccco1)NCc1ccco1 (centres undefined)	63.8%	0.3%	29.9µM*	-12.9%
